KCNQ2 inh: inhibitors of rat KCNQ2 potassium channel | 1.1% of 310,000 active | CHO-K1 KCNQ2, FluxOR thallium flux, 20 min; stronger effect = lower value | B-score at 10 µM | O88943;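 active means fluorescence ratio B-score at most minus 3 library SDs, with starting brightness B-score within 2 library SDs, cut at about -5.5 in these data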
KCNQ2 pot: potentiators of rat KCNQ2 potassium channel; O88943; 0.54% of 310,000 active; AID 2239; B-score at 10 µM; CHO-K1 KCNQ2, FluxOR thallium flux fluorescence; stronger effect = higher value;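 active means fluorescence ratio B-score at least 3 SD of library B-scores, with initial fluorescence B-score within 3 of them, cut at about 5.3 in these data; same plate scores as AID 2156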;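 further: B-score of peak minus minimum over baseline fluorescence ratio after K+ and Tl+ stimulus; positive B-score means potentiation of KCNQ2 with more thallium influx and brighter signal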
Kir21 confirm: confirmation of mouse Kir2.1 potassium channel inhibitors; shares compounds with KCNQ2 pot; Kir2.1-expressing cells, FluxOR thallium flux fluorescence; stronger effect = lower value; Tl flux remaining, % of negative control (stronger effect = lower value), % at 10 µM; 41% of 2,300 active;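 active means Primary-screen hit whose thallium flux fell at least 3 control SD below untreated wells in both duplicates, with normal baseline fluorescence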
HEK293 Tl flux: counter-screen for Kir2.1 inhibitors: effect in parental HEK293 cells. shares compounds with KCNQ2 pot. FluxOR thallium flux fluorescence; 0% = unstimulated blank wells. FluxOR signal as % of negative control (100 = no effect), % at 10 µM. 19% of 2,300 active. AID 2105;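 active means dye signal at least 3 control SD above or below untreated wells in both duplicates, raw fluorescence within 3, either direction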;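 further: percent is based on the flux ratio of peak minus minimum fluorescence over baseline F0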
CHO-K1 Tl ctr: parental CHO-K1 activity in KCNQ2 potentiator counter-screen; shares compounds with KCNQ2 pot; parental CHO-K1 cells, FluxOR thallium flux fluorescence; zero = vehicle mean+3SD, 100% = vehicle-minus-blank window; activity increase over 3SD of controls, % at 10 µM; 43% of 1,200 active; AID 2282;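 active means signal rise of at least 3 SD above the untreated control mean, in both duplicate wells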;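 further: counter screen of KCNQ2 potentiator hits so any rise reflects channel-independent effects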
KCNQ1 sel pot: selectivity of KCNQ2 potentiators: effect on human KCNQ1. CHO KCNQ1 stable, FluxOR thallium flux fluorescence; beyond 3SD, as % of vehicle-control signal. 28% of 1,200 active. activation over 3SD threshold, % at 10 µM. shares compounds with KCNQ2 pot. AID 2283;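 active means fluorescence ratio rise of at least 3 SD of vehicle wells above their mean, in both replicate wells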
Target sequence (P51787 whole entry, looked up): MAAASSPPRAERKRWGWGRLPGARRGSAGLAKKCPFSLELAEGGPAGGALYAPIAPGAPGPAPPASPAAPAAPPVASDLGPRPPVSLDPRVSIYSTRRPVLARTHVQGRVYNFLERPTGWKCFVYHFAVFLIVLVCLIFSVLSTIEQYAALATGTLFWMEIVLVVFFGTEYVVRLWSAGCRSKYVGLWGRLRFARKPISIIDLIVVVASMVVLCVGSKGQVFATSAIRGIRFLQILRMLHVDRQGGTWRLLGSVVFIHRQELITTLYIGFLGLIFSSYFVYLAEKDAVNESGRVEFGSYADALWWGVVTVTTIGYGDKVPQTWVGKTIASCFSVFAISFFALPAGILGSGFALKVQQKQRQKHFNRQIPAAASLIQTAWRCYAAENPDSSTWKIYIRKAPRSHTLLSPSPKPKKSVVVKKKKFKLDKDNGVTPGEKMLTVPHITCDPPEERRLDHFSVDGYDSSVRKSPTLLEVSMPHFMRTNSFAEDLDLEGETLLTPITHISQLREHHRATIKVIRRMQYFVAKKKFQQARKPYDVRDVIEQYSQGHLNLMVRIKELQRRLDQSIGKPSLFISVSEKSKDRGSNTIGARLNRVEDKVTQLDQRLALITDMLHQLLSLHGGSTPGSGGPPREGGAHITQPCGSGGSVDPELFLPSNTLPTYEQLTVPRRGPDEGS
KCNQ2 pot conf: confirmation of rat KCNQ2 potassium channel potentiators; potentiation, less the hit threshold, % at 10 µM; 68% of 1,200 active; CHO-KCNQ2 cells, FluxOR thallium flux fluorescence; shares compounds with KCNQ2 pot;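 active means fluorescence ratio rising 3 SD or more over the vehicle control mean in both replicates, plus primary screen hit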;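 further: peak minus minimum thallium fluorescence divided by baseline after K/Tl stimulus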
Kir21 spec: tests whether KCNQ2 potentiators also affect mouse Kir2.1; shares compounds with KCNQ2 pot; HEK293 Kir2.1, FluxOR thallium flux fluorescence; activity over 3SD threshold, % at 10 µM; 2% of 1,200 active; AID 2345;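 active means fluorescence ratio rise of at least 3 SD above the vehicle-control mean, seen in both replicates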
KCNQ2 W236L MoA: KCNQ2 potentiators acting on retigabine-insensitive rat KCNQ2 W236L mutant; shares compounds with KCNQ2 pot; current increase over 3SD of negative controls (%), stronger effect = higher value, % at 25 µM; AID 2558; 10% of 940 active; CHO KCNQ2-W236L, automated patch clamp current;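 active means current increase at least 3 SD of the untreated controls above them in both duplicate recordings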
Hits are given with their value; n = inactive; x = no result given. Only some compounds are listed: those with a hit (about 1.6% of all), similar ones and a draw of the others.

SMILES | KCNQ2 inh | KCNQ2 pot | Kir21 confirm | HEK293 Tl flux | others
O=C(NN1C(=O)/C(=C/c2ccc(O)c(O)c2)SC1=S)c1ccccc1 | n | x | x | x
Cc1ccc(S(=O)(=O)NNC(=O)C(O)(c2ccccc2C)c2ccccc2C)cc1 | n | n | x | x
COc1ccc(C(CCNCc2ccc(OC(C)C)cc2)c2ccccc2OC)cc1 (configuration not stated) | -6.54 | n | 29.0% | n
CCCc1ccccc1OCCNS(=O)(=O)c1cc2c(cc1C)OCC(=O)N2 | n | n | 64% | n
CCOC(=O)N1CCC(N(CCCOC)C(=O)Nc2cccc(OC)c2)CC1 | n | x | x | x
CCn1c(=O)c(-c2cc(=O)[nH][nH]2)c(O)c2ccccc21 | n | x | x | x
O=S(=O)(Nc1ccc(S(=O)(=O)Nc2ncccn2)cc1)c1ccc(Cl)cc1 | n | n | x | x
CCN(CC)c1ccc(/C=C/C(=O)c2cccnc2)cc1 | n | x | x | x
CSc1ccc(S(=O)(=O)NCCOc2ccccc2C)cc1 | n | x | x | x
COc1cc(C(=O)NC(=S)Nc2ccccc2N2CCOCC2)cc(OC)c1OC | n | x | x | x
CC(C)(C)c1nn(-c2ccccc2)c2[nH]c(=O)c(C=O)cc12 | n | 6.8 | n | n | CHO-K1 Tl ctr=4.4;KCNQ1 sel pot=12;KCNQ2 pot conf=n;Kir21 spec=n
CC(=O)Nc1ccc(N(C(=O)Cc2cccs2)C(C(=O)NC2CCCC2)c2ccncc2)cc1 (configuration not stated) | n | x | x | x
COc1cccc(-n2c(N)cc(=O)nc2SCC(=O)N2CCN(c3ccccc3)CC2)c1 | n | n | x | x
O=C(NC(=S)Nc1cc(S(=O)(=O)N2CCOCC2)ccc1N1CCOCC1)c1ccco1 | n | x | x | x
O=C(Nc1ccccc1O)c1nc(Cl)ccc1Cl | n | n | x | x
Cc1ccc(C(=O)NCC(=O)OCC(=O)c2ccc(Br)s2)cc1 | n | x | x | x
Clc1ccc2nc(C3CCN(Cc4ccccc4)CC3)[nH]c2c1 | n | x | 41% | n
Cc1cc(NC(=O)CCC(=O)N(CC(=O)NCC2CCCO2)c2ccc(C(C)C)cc2)no1 (configuration not stated) | n | x | x | x
CCOc1ccc(CN(C)C(=O)CNC(=O)c2ccccc2)cc1 | n | x | x | x
COc1ccc(CCN2CCCC(CN(C)Cc3cccc(OC)c3)C2)cc1 (configuration not stated) | n | n | 33% | n
N/C(=N\OC(=O)c1cccc2ccccc12)c1cccc([N+](=O)[O-])c1 | n | n | x | x
S=c1[nH]nc(-c2cccs2)n1/N=C/c1cn(-c2ccccc2)nc1-c1cccs1 | n | 6.9 | n | n | CHO-K1 Tl ctr=n;KCNQ1 sel pot=80.5;KCNQ2 pot conf=n;Kir21 spec=n;KCNQ2 W236L MoA=n
Cc1ccc(NC(=S)NC(=O)c2cncc(Br)c2)cc1Cl | n | 7.2 | n | n | CHO-K1 Tl ctr=0.8;KCNQ1 sel pot=n;KCNQ2 pot conf=n;Kir21 spec=n
Cc1cc(Cl)c(S(=O)(=O)N2CCCCCC2)cc1OCC(=O)NC1CCCCC1 | n | 25.2 | n | 129.5% | CHO-K1 Tl ctr=n;KCNQ1 sel pot=n;KCNQ2 pot conf=163.7;Kir21 spec=n;KCNQ2 W236L MoA=n
COC(=O)CCC(=O)Nc1cccc2ccccc12 | n | n | x | x
SMILES | KCNQ2 inh | KCNQ2 pot | Kir21 confirm | HEK293 Tl flux | others
OCCN1CCN(c2nc(-c3ccccc3O)nc3ccccc23)CC1 | n | x | x | x
CCc1ccc(Nc2n[n+](-c3ccccc3)c(/C=C/c3ccccc3)s2)cc1 | n | x | 74% | n
Cc1nc(C)n(CCNS(=O)(=O)c2ccc(C)c(C)c2)n1 | n | n | x | x
O=C(NCC(c1cccs1)N1CCOCC1)c1cc([N+](=O)[O-])ccc1Cl (configuration not stated) | n | x | x | x
Cn1c(CNc2nc3ccccc3n2C)nc2ccccc21 | n | x | x | x
O=C(Cc1cccc(F)c1F)NC1CCCN(Cc2ccc(Cl)cc2)C1 (configuration not stated) | n | 6.21 | n | 218.5% | CHO-K1 Tl ctr=115.5;KCNQ1 sel pot=n;KCNQ2 pot conf=16.5;Kir21 spec=n;KCNQ2 W236L MoA=n
COc1ccc(CNC(C)CCc2ccccc2)cc1 (configuration not stated) | n | n | 40.5% | n
COc1ccccc1N1CCN(C(=O)c2ccc(COc3cccc4c3OC(C)(C)C4)cc2)CC1 | n | x | x | x
Cc1cc(N2C(=O)C3C4CC(c5ccccc5)C(C4)C3C2=O)no1 (configuration not stated) | n | x | x | x
CCOC(=O)c1oc2ccc(/C=N/O)c(Cl)c2c1C | n | x | x | x
COc1cccc(-c2nc(-c3ccccc3)c(-c3ccccc3)[nH]2)c1OCC(=O)O | n | x | x | x
CCCC(=O)NC(Nc1ccccc1F)C(Cl)(Cl)Cl (configuration not stated) | n | n | 58.0% | 62.5%
COc1cc2c(cc1OC)CN(C(=O)c1oc3ccccc3c1C)CC2 | n | x | x | x
COc1ccc(C)cc1NC(=O)CCNC(=O)c1ccco1 | n | n | x | x
S=C(NNc1ccc2ccccc2c1)NC1CCCCC1 | n | x | x | x
CCCCNc1cc(C)nc(NCc2ccccc2)n1 | n | x | 15% | n
CCN(CC)c1ccc(-c2nn3c(-c4cccnc4)nnc3s2)cc1 | n | n | x | x
CC(C)Cc1ccc(/C(=N/O)C(=O)O)s1 | n | 7.08 | n | n | CHO-K1 Tl ctr=23.2;KCNQ1 sel pot=n;KCNQ2 pot conf=26.7;Kir21 spec=n;KCNQ2 W236L MoA=n
Cc1cccc(NC(=S)NC(=O)c2ccc(Br)o2)c1C | n | 8.39 | n | 147.5% | CHO-K1 Tl ctr=46.9;KCNQ1 sel pot=n;KCNQ2 pot conf=28.3;Kir21 spec=n;KCNQ2 W236L MoA=n
Cc1[nH]n(-c2ccccc2)c(=O)c1N=Nc1nccs1 | n | 15 | n | 550% | CHO-K1 Tl ctr=n;KCNQ1 sel pot=16;KCNQ2 pot conf=91;Kir21 spec=18;KCNQ2 W236L MoA=n
Cc1ccccc1C(=O)NC(CC(C)C)C(=O)Nc1ccc(F)c([N+](=O)[O-])c1 (configuration not stated) | n | x | x | x
CCc1cc2c(=O)[nH]c(N3CCCC3)nc2s1 | n | x | x | x
Cc1cccc(OCC(=O)NCC(=O)N/N=C/c2cc(Br)cc(Br)c2O)c1 | n | 10 | n | n | CHO-K1 Tl ctr=6.9;KCNQ1 sel pot=0.7;KCNQ2 pot conf=n;Kir21 spec=n
Cc1nnsc1S(=O)c1ccc(F)cc1 (configuration not stated) | n | n | x | x
C=CCn1c(SCc2c(C)noc2C)nc2sc3c(c2c1=O)CCCC3 | n | x | x | x
COc1cccc(CC(=O)Nc2cc(C(F)(F)F)ccc2N2CCCC2)c1 | n | 5.37 | n | n | CHO-K1 Tl ctr=n;KCNQ1 sel pot=n;KCNQ2 pot conf=n;Kir21 spec=n;KCNQ2 W236L MoA=n
O=C(/C=C/c1cn(-c2ccccc2)nc1-c1cccnc1)N1CCCCC1 | n | x | x | x
Cc1cc(N2CCOCC2)nc2ccc(Cl)cc12 | n | n | x | x
O=C(Nc1ccccc1)N1CCc2ccccc21 | n | x | x | x
